Bioassay records deposited in PubChem by National Center for Advancing Translational Sciences (NCATS).
Most compounds without a hit are left out; they make up all but 2.3% or so of the library.
Hsp90 Hop PPI: qHTS Assay for Disrupters of an Hsp90 Co-Chaperone Interaction; 71,000 compounds, 0.44% hits; AID 595, 2007; Potency, µM (highest dose often 57 µM), for the others: at the highest dose activity change, negative = inhibition; AlphaScreen TPR2A-His6 binding biotin-Hsp90 C-terminal peptide; active means well fitted curve in either direction with a large enough effect; inconclusive means small, poorly fitted or top-dose-only effect, or another doubt; further: potency means the concentration at half of the fitted maximal effect; on the % scale 0 is the no-effect control and ±100 the full control effect
Tau fil binding: qHTS Assay for Tau Filament Binding | AID 596, 2007 | recombinant tau filaments, thioflavin S fluorescence, 15 h; filaments grown with octadecylsulfate alongside compound | 71,000 compounds, 2% hits | Microtubule-associated protein tau (Homo sapiens), P10636 | Potency, µM (highest dose often 57.1 µM), for inactives: at the top dose activity change, negative = inhibition;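 further: potency means the concentration at half of the fitted maximal effect; on the % scale 0 is the no-effect control and ±100 the full control effect; actives lower thioflavin S fluorescence by blocking filaments or displacing dye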
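Recombinant tau protein (human, 1 uM final) plus 30 uM ODS in HEPES pH 7.4 with NaCl, DTT and thioflavine S. Compound present from the start; fluorescence at 510 nm after 15 h, 37 C.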
BRCT PPI red: qHTS Assay for Inhibitors of BRCT-Phosphoprotein Interaction (Red Fluorophore); Breast cancer type 1 susceptibility protein (Homo sapiens), P38398; BRCT-phosphopeptide binding, red fluorescence polarization; Potency, µM (titrated, usually from 76.9 µM), inactives show top-dose activity change, negative = inhibition, most hits filed as inhibitors; 75,000 compounds, 0.03% hits; AID 892, 2007; further: on the % scale 0 is the no-effect control and ±100 the full control effect
Target sequence (P38398 whole entry, looked up): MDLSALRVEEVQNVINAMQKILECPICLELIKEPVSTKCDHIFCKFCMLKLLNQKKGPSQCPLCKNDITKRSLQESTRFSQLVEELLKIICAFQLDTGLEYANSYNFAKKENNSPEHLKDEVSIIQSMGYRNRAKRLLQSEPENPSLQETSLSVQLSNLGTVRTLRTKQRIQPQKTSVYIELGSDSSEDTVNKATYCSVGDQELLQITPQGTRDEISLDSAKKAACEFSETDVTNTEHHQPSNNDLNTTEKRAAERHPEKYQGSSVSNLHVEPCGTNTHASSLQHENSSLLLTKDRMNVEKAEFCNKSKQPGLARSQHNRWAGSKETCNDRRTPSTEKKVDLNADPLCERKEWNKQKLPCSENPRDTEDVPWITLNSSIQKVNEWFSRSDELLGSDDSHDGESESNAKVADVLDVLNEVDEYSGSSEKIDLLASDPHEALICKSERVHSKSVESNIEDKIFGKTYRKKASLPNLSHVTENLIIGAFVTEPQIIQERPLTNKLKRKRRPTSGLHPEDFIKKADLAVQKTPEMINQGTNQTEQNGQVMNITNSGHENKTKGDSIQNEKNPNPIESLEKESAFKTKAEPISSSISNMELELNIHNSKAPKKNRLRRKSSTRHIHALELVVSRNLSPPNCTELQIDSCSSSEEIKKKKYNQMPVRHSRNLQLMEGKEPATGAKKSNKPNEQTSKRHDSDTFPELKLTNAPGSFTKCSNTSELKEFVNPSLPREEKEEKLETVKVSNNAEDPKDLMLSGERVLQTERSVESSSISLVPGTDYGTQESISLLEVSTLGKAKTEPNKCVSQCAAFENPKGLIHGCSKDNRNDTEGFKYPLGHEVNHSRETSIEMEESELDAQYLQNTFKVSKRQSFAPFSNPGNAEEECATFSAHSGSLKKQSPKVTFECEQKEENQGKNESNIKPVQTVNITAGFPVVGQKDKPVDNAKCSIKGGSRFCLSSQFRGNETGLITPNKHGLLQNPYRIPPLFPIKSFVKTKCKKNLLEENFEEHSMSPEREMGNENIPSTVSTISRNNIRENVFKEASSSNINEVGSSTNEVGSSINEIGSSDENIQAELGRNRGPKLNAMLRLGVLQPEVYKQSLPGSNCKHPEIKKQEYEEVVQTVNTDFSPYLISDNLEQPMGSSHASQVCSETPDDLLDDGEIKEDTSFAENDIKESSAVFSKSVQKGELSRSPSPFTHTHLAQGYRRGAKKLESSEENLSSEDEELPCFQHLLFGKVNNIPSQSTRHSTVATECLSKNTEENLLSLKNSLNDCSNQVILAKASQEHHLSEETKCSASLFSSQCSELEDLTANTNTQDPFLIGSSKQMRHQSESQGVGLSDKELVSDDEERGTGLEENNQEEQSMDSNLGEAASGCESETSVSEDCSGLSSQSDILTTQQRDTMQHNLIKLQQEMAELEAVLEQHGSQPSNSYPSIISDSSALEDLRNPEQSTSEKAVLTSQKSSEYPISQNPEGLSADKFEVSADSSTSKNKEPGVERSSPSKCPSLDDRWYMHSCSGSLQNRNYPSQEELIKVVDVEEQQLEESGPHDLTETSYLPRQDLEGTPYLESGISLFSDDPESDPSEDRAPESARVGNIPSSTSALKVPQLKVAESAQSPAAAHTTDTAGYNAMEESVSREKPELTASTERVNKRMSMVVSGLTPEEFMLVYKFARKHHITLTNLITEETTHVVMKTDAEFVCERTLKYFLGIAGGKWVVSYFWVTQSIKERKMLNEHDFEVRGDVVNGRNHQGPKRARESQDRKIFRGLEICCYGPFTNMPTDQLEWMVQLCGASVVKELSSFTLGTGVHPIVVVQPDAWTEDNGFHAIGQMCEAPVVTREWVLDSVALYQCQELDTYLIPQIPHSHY
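Rhodamine-labelled pBACH1 10-mer (100 nM) bound to BRCT domain (100 nM) at pH 7.3; compounds incubated 12 min room temperature, polarization read. Free peptide defines full inhibition; unlabelled decapeptide titrated as control.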
Pol III holo inh: qHTS Assay for Inhibitors of DNA Polymerase III Holoenzyme System; reconstituted DNA polymerase III holoenzyme replication, biochemical; Potency, µM (highest dose often 57.1 µM), for inactives: at the highest dose activity change, negative = inhibition; 71,000 compounds, 0.25% hits; further: potency means the concentration at half of the fitted maximal effect; on the % scale 0 is the no-effect control and ±100 the full control effect
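Reconstituted *E. coli* holoenzyme (0.35 nM Pol III, 1 nM beta, 154 nM SSB, 2 nM primase) was preincubated with compound for 15 min at RT. Synthesis on 1.4 nM ssM13Gori ran 35 min, then was stopped with PicoGreen/EDTA and read as dsDNA fluorescence.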
TsaE inh: qHTS Assay for Inhibitors of YjeE; purified YjeE enzyme, qHTS inhibition assay; Potency, µM; 71,000 compounds, 0.05% hits; AID 605, 2007
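Fluorescence polarization of a BODIPY Texas Red–ADP probe (2 uM) bound to purified YjeE (10 uM) was read after 15 min room-temperature incubation with compounds. Loss of polarization marks inhibitors; ADP serves as titrated control.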
BRCT PPI green: qHTS Assay for Inhibitors of BRCT-Phosphoprotein Interaction (Green Fluorophore). Breast cancer type 1 susceptibility protein (Homo sapiens), P38398. Potency, µM (highest dose often 76.9 µM), without a hit: at the top dose activity change, negative = inhibition, usual class: inhibitors. AID 875, 2007. BRCA1 BRCT-phosphopeptide binding, green fluorescence polarization. 75,000 compounds, 0.05% hits;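 further: potency means the concentration at half of the fitted maximal effect; plate controls were peptide without protein for full effect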
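Compounds were incubated for 12 min at room temperature with a complex of 100 nM fluorescein-tagged pBACH1 decapeptide and 250 nM His-tagged BRCT protein. Buffer was phosphate pH 7.3 with EDTA, DTT and Tween 20. Disruption of binding lowers the polarization signal.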
* hit, by the source's call; i = inactive; ? = inconclusive; · = no result shown; ! = not active in a repeat; [ ] = remark or other dose. Unless noted, the call rests on the fitted dose curve; in most records, active means well fitted curve in the direction sought with a large enough effect; inconclusive means small, poorly fitted or top-dose-only effect, or another doubt; inactive means no such curve, though single readings can be large; an effect the other way counts as inactive or inconclusive.

SMILES	Hsp90 Hop PPI	Tau fil binding	BRCT PPI red	Pol III holo inh	TsaE inh	BRCT PPI green
Cc1ccc(OCCCC(=O)Nc2ccc(N3CCOCC3)cc2)c(C)c1	-10.3%	?	1.1%	-3.4%	i	-6.1%
CCC(CC)NCc1ccc(OC)cc1OC	-0.4%	-15.2%	0.7%	0.9%	i	-1.3%
C=C(CO)[C@H]1Cc2c(ccc3c(=O)c4c(oc23)COc2cc(OC)c(OC)cc2-4)O1	-5.6%	31.6µM*	·	-2.9%	i	·
COc1ccc2cc3c(N)c(C(=O)N4CCCC4)sc3nc2c1	-4.7%	20µM*	-1.3%	-10.9%	i	1.0%
CC(C)C1Nc2ccc(S(N)(=O)=O)cc2C2C=CCC21 (centres undefined)	-29.5%	109.0%	-0.9%	-1.0%	i	2.5%
c1ccc(-c2nc(N3CCCCCC3)c3ccccc3n2)nc1	?	12.6µM*	-0.4%	-14.4%	i	-2.0%
O=C(Nc1ccc2nc(-c3ccco3)[nH]c2c1)c1cccs1	-19.5%	20µM*	-1.1%	-3.7%	i	2.5%
Cc1noc(C)c1C(=O)N1CCC2(CCCN(C(c3ccccc3)c3ccccc3)C2)CC1	-13.2%	-14.0%	-0.2%	-10.6%	i	-0.7%
N#CC1=C(C2CC2)CC(c2ccccc2)C(C#N)=C1N (centres undefined)	3.3%	40.4%	-4.1%	-0.3%	i	11.9%
O=S(=O)(NCc1ccccn1)c1cccc2cccnc12	-17.2%	-11.0%	-0.4%	-8.1%	i	-0.5%
CCCCCCCC/C=C\CCCCCCCC(=O)NCCc1ccc(O)c(O)c1	?	-8.8%	-3.2%	-0.2%	i	-4.2%
c1ccc(C2=NN[C@@H]3c4ccccc4-c4ccccc4N3C2)cc1	-6.7%[11 µM]	3.98µM*	-1.1%[15.4 µM]	-15.4%[11.4 µM]	i	3.4%[15.4 µM]
CCOC(=O)c1cnn2c(C(F)(F)F)cc(-c3ccccc3)nc12	13.7%	12.6µM*	-5.4%	-5.7%	i	-3.1%
COc1cc(C2C(C(=O)OC(C)C)=C(C)Nc3[nH]c(=O)[nH]c(=O)c32)ccc1O (centres undefined)	?	12.3%	0.8%	-0.2%	i	-3.7%
CC(=O)OC1C(=O)[C@@]2(C)C(O)CC3OC[C@]3(OC(C)=O)C2C(OC(=O)c2ccccc2)[C@]2(O)CC(OC(=O)C(O)C(NC(=O)c3ccccc3)c3ccccc3)C(C)=C1C2(C)C (some centres undefined)	·	·	0.8%	·	·	-3.7%[3.08 µM]
O=C(O)/C(Cc1ccc([N+](=O)[O-])cc1)=N/O	0.2%[11 µM]	5.4%[11.4 µM]	1.2%[15.4 µM]	-4.7%[11.4 µM]	i	-1.2%[15.4 µM]
CC(C)[C@@H](CC(=O)N[C@@H]1CCNC[C@H]1C(=O)N[C@H](CC(=O)N[C@@H](CCC(=O)O)CC(=O)O)Cc1ccccc1)NC(=O)C[C@H](Cc1c[nH]c2ccccc12)NC(=O)[C@@H]1CNCC[C@H]1N	-18.4%	-10.7%	·	-4.3%	i	·
CCCCCCCC/C=C\CCCCCCCC(=O)NCc1ccc(O)c(OC)c1	-1.2%	39.8µM*	-1.7%	2.5%	i	4.2%
c1ccc(-c2nc(NCCCN3CCOCC3)c3ccccc3n2)cc1	-1.6%	5.01µM*	-7.6%	-7.7%	i	8.7%
C=CCn1cnc2c(c1=O)c1nc3ccccc3nc1n2/N=C/c1cccc(OC)c1	-3.2%	3.16µM*	-1.7%	-6.9%	i	-1.6%
COC(=O)NC(c1ccccc1)C(C(=O)OC)C(=O)OC (centres undefined)	·	·	1.3%[15.4 µM]	·	·	-0.3%[15.4 µM]
O=C(O)/C=C(/C(=O)O)[C@]12CCN3CC4=CCO[C@@H]5CC(=O)N[C@@H]1[C@H]5[C@H]4C[C@H]32	-0.2%[11 µM]	3.1%[11.4 µM]	0.1%[15.4 µM]	-11.0%[11.4 µM]	i	-2.6%[15.4 µM]
COC(=O)c1ccccc1NS(=O)(=O)c1ccc2c3c(cccc13)C(=O)N2	11.4%	15.8µM*	0.7%	1.9%	i	2.9%
COC(=O)CCCCC(=O)C1C(=O)CC(C)(C)C(C(=O)OC)C1=O (centres undefined)	-3.6%	-0.7%	0.7%	-4.3%	i	0.5%
COCC(=O)Nc1ccc(N(C)C)cc1	-4.4%	-4.4%	0.5%	-4.9%	i	-0.2%
SMILES	Hsp90 Hop PPI	Tau fil binding	BRCT PPI red	Pol III holo inh	TsaE inh	BRCT PPI green
O=C(O)c1ccccc1C(=O)Nc1cc2c(cc1Br)-c1ccccc1C2=O	-3.4%[11 µM]	-2.2%[11.4 µM]	-1.9%[15.4 µM]	-6.9%[11.4 µM]	i	-4.2%[15.4 µM]
CCCc1nnc2n1N=C(c1ccc(OC)c(OC)c1)CS2	0.1%	15.1%	-0.5%	-3.4%	i	1.7%
O=c1c(-c2cc(F)cc(F)c2)nc2cnc(N3CCNCC3)nc2n1-c1ccccc1	9.2%	3.98µM*	-0.2%	-10.0%	i	-2.2%
Cc1cc(C)n(-c2nc(Nc3ccccc3)nc(-n3nc(C)cc3C)n2)n1	0.5%	0.5%	1.4%	-11.7%	i	-0.8%
O=C(C1CCN(S(=O)(=O)c2cccc3nsnc23)CC1)N1CC=C(c2ccccc2)CC1	-13.8%	20µM*	-0.3%	-2.5%	i	0.3%
O=S1(=O)Nc2c(ccc3cccnc23)-c2ccccc21	3.16µM*	-10.6%	-2.2%	-24.5%	i	-0.7%
Cc1sc(N)c(C(=O)c2cccc(C(F)(F)F)c2)c1C	?	31.6µM*	-2.3%	-2.1%	i	-0.2%
CCOc1ccccc1OCC(=O)Nc1ccc(N2CCCCC2)cc1	-23.6%	25.1µM*	-0.3%	-0.7%	i	-5.6%
O=C1C2C3C=CC(C3)C2C(=O)N1c1ncn[nH]1 (centres undefined)	-4.6%	-11.4%	-0.2%	12.6µM*	i	-0.5%
Nc1c2ccccc2nc2ccccc12	-2.8%	5.7%	-0.3%	39.8µM*	i	0.3%[3.08 µM]
CCCCCCCCCCCCCCCCOC[C@@H](COCC(F)(F)F)OP(=O)(O)OCO	-3.5%	2.2%	·	-7.2%	i	·
COCCCn1c(=N)c(C(=O)NCC2CCCO2)cc2c(=O)n3ccccc3nc21 (centres undefined)	-9.7%	44.3%	-0.4%	-9.5%	i	-1.6%
O=C(Nc1nc(-c2ccccc2)cs1)c1cccs1	4.7%	27.3%	-0.2%	2.2%	i	2.4%
N#CCCn1c(=O)c(-c2ccc(Cl)cc2)nc2cnc(N3CCNCC3)nc21	-1.5%	3.98µM*	-0.2%	-5.5%	i	-2.3%
O=C1Nc2ccc(I)cc2/C1=C/c1cc(Br)c(O)c(Br)c1	?	1µM*	?	4.3%	?	40.6%
Oc1cc(Cc2ccccc2)cnc1CN1CCCCC1	-4.8%	-7.1%	0.3%	1.3%	i	-2.4%
